# Activity calls are given as the source filed them. The calls were made as follows: active = hit-call score of the fitted dose curve at least 0.9, where 1 is the maximum; inactive = score below 0.9.
# Assay: ATG_NRF2_ARE_CIS: Attagene CIS-FACTORIAL HepG2 Assay for human Nuclear Factor Erythroid 2 Related Factor 2 (NFR2) response to Antioxidant Response Elements (ARE) (AID 2282992)
# Conditions: HepG2 Attagene ARE/NRF2 reporter, transcription factor activity; actives raise or lower the signal
# Experimental: ATG_CIS is a cell-based, multiplexed-readout assay that uses HepG2, a human liver cell line, with measurements taken at 24 hours after chemical dosing in a 24-well plate.ATG_NRF2_ARE_CIS is one of 52 assay component(s) measured or calculated from the ATG_CIS assay. It is designed to make measurements of mRNA induction, a form of inducible reporter, as detected with fluorescence intensity signals by Reverse transcription polymerase chain reaction (RT-PCR) and Capillary electrophoresis technology.Data from the assay component ATG_NRF2_ARE_CIS was analyzed into 1 assay endpoint. This assay endpoint, ATG_NRF2_ARE_CIS, was analyzed with bidirectional fitting relative to DMSO as the negative control and baseline of activity. Using a type of inducible reporter, measures of mRNA for gain or loss-of-signal activity can be used to understand the reporter gene at the transcription factor-level as they relate to the gene NFE2L2. Furthermore, this assay endpoint can be referred to as a primary readout, because this assay has produced multiple assay endpoints where this one serves a reporter gene function. To generalize the intended target to other relatable targets, this assay endpoint is annotated to the dna binding intended target family, where the subfamily is basic leucine zipper.
# Human liver HepG2 cells are transiently transfected with multiple reporter transcription units (MRTUs) in 6-well plates using FuGene 6 reagent (Roche; 3 ml FuGene/1 mg DNA). The MRTU constructs are regulated by a cis-regulating element (promoter). […] A major difference between the CIS and TRANS system is that in CIS activities of endogenous TFs are measured, whereas the TRANS assay evaluates changes in activities of exogenous, chimeric NR-Gal4 proteins. […] At the end of 24 hour incubation, total RNA was isolated using TriZol reagent (Invitrogen). The isolated RNA is then reverse-transcribed using oligo(dT) primer and Mo-MLV reverse transcriptase (Invitrogen) with DNAse I (Ambion) treatment for 30 min. The one-tenth of the produced cDNA was amplified by PCR using Taq DNA polymerase (Invitrogen) and two reporter sequence-specific primers. The PCR products were fluorescently labeled by primer extension with 6-arboxyfluorescein (6-FAM) 5'-labeled reporter sequence-specific primer (2 min at 95 C, 20 s at 68 C and 10 min at 72 C) and these products were digested with 5U of HpaI (New England Biolabs) for 2h at 37 C. The fragments were purified using Qiaquick PCR columns (Qiagen), analyzed on an ABI 3130xL genetic analyzer (Applied Biosystems) with peak positions identified by using a set of X-rhodamine (ROX)-labeled MapMarker1000 molecular weight standards (BioVentures). The raw capillary electrophoresis data was processed using Attagraph software (Attagene).
SMILES,outcome,AC50
O=[N+]([O-])c1ccc(Cl)c([N+](=O)[O-])c1,inactive,
N#CS,inactive,
CC(C)[C@H](C(=O)OC(C#N)c1cccc(Oc2ccccc2)c1)c1ccc(OC(F)F)cc1 (stereo not given in full),inactive,
CC1CC(=O)O1 (stereo not given),inactive,
CCOP(=O)(OCC)SCCSCC,inactive,
N#CCC#N,inactive,
CC(C)(C1CCC(O)CC1)C1CCC(O)CC1 (stereo not given),inactive,
Nc1nc(N)nc(Cl)n1,inactive,
O=[N+]([O-])c1ccc(Nc2ccccc2)cc1,inactive,
Cc1cc(C(C)(C)c2ccc(O)c(C)c2)ccc1O,,11.7 µM (active)
Cc1cccc(C)c1NC(=O)CN1CCCC1=O,inactive,
OC[C@@H](O)[C@H]1O[C@@H]2O[C@H](C(Cl)(Cl)Cl)O[C@@H]2[C@H]1O,inactive,
Cc1ccccc1OP(=O)(Oc1ccccc1C)Oc1ccccc1C,,8.48 µM (active)
BrCCCCBr,inactive,
Nc1ccc(Br)cc1,inactive,
CC(c1ccccc1)(c1ccc(O)cc1)c1ccc(O)cc1,,11.1 µM (active)
CC(C)O.CC(C)O.OCCN(CCO)CCO.OCCN(CCO)CCO.[Ti],inactive,
C=C(C)C(=O)OCCCCOC(=O)C(=C)C,,48.3 µM (active)
CCOC(=O)CCN(SN(C)C(=O)Oc1cccc2c1OC(C)(C)C2)C(C)C,,26.2 µM (active)
CC[N+](CC)(CC)CC,inactive,

SMILES,outcome,AC50
CC(C)(COCC1CO1)COCC1CO1 (stereo not given),,49.8 µM (active)
CC(=O)C(F)(F)C(F)(F)F,inactive,
CN(N=O)c1ccc([N+](=O)[O-])cc1,,32.3 µM (active)
O=C(O)C1(c2ccc3c(c2)OC[C@H](Cc2ccc(-c4ccccc4)cc2)[C@H]3O)CCCC1,,8.26 µM (active)
Oc1cccc(-c2ccccc2)c1,,100 µM (active)
Nc1nc(=S)[nH][nH]1,inactive,
CCOP(=S)(OCC)SCSc1cc(Cl)ccc1Cl,inactive,
CCCSP(=S)(OCC)Oc1ccc(Cl)cc1Cl (stereo not given),,13.3 µM (active)
CS(=O)(=O)c1ccc(C(=O)C2C(=O)CCCC2=O)c(Cl)c1COCC(F)(F)F,inactive,
O=C(NC(=O)c1c(F)cccc1F)Nc1ccc(Cl)cc1,inactive,
COCCl,inactive,
Cc1c([N+](=O)[O-])c(C)c([N+](=O)[O-])c(C(C)(C)C)c1[N+](=O)[O-],inactive,
CCCCOC(C)=O,inactive,
O=NN1CCCCCC1,inactive,
CC(C)CC(C)(c1ccc(O)cc1)c1ccc(O)cc1,,11.1 µM (active)
O=C/C(Cl)=C(/Cl)C(=O)O,,26.1 µM (active)
O=C(Cc1ccccc1)OCCc1ccccc1,inactive,
CC(C)(c1ccc(O)c(-c2ccccc2)c1)c1ccc(O)c(-c2ccccc2)c1,,4.64 µM (active)
C[C@H]1C(=O)O[C@@H]2CCN3CC=C(COC(=O)[C@](C)(O)[C@]1(C)O)[C@H]23,inactive,
C[N+](C)(C)Cc1ccccc1,inactive,
